Eleven compounds from PubChem BioAssay (NCATS) can be followed below.

Values joined by “and” are separate entries in the source; they are usually repeats but may differ in a detail not shown here. Identical values can stand only once. Records with an inconclusive call do not appear. Entries that show only a call come without a potency. Active and inactive are the calls of the source. The call rests on the fitted dose curve; in most records, active means well fitted cell-killing curve with a large enough effect; inconclusive means small, poorly fitted or top-dose-only effect; inactive means flat fitted curve, though single readings scatter.
Potency means the concentration at half of the fitted maximal effect.

The nature of the test: Cell Viability - LYMP2-012 (AID 982).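 Further: cellular ATP by luciferase luminescence where a drop means cytotoxicity; cells exposed to compound for one day before reading; nearly all actives have a fitted effect of over 55% in size.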 Conditions: LYMP2-012 lymphoblastoid cell viability qHTS; series mostly up to 92.2 µM. The source says:
NIH Chemical Genomics Center [NCGC]
NIH Molecular Libraries Screening Centers Network [MLSCN]
National Institutes of Environmental Health Sciences [NIEHS]
National Toxicology Program [NTP]
We have developed a 1536-well cell-based assay for quantitative high throughput screening (qHTS) against a number of cell lines to determine in vitro cytotoxicity of small molecules. This particular assay uses a human lymphoblastoid cell line (LYMP2-012) purchased from Coriell Institute for Medical Research.
NCGC Assay Protocol Summary:
The CellTiter-Glo luminescent cell viability assay (Promega) is a homogeneous method to measure the number of viable cells in culture. The end point readout of this assay is based on quantitation of intracellular ATP, an indicator of metabolic activity, using the luciferase reaction. Luciferase catalyzes the oxidation of beetle Luciferin to oxyluciferin and light in the presence of ATP. The luminescent signal is proportional to amount of ATP present.
Using the CellTiter-Glo luminescent cell viability assay, the amount of cellular ATP was measured in the lymphoblastoid cell line with complete culture medium following compound treatment for 24 hours. The assay was performed in opaque white Kalypsys 1536-well plates. In the screen, tetraoctylammonium bromide was used as positive control. Library compounds were measured for their ability to cause acute toxicity in the cell line, as reflected by a decrease in intracellular ATP levels, in a concentration-dependent manner. […] AC50 values were determined from concentration-response data modeled with the standard Hill equation.
qHTS protocol for CellTiter Glo lymphoblastoid cellular assay
[Step] [Parameter] [Value] [Description]
1. Reagent; 5 uL; 2500 lymphoblastoid cells/well
2. Time; 5 hr; 37 C incubation
4. Controls; 23 nL; Tetraoctylammonium bromide 6.4pM to 92 uM
5. Time; 24 hr; 37 C incubation
6. Reagent; 5 uL; CellTiter Glo reagent
7. Time; 30 min; Room Temperature
8. Detection; Luminescence; Viewlux plate reader
Keywords: cell viability, cytotoxicity, lymphoblastoid cell line, luminescence, NTPHTS, NTPHTS_NCGC, NIEHS, DSSTox, MLSMR, MLSCN, NIH Roadmap, qHTS, NCGC
On the technique in general: Quantitative high-throughput screening tests each substance at several concentrations.
In the case of `Oc1ccc(Cl)cc1Cc1ccccc1`, the Potency result is “inactive”.
The result for `CC(=O)Oc1ccccc1C(=O)Nc1ncc([N+](=O)[O-])s1` reads 39.8 µM (active); that for `CNCC(O)c1ccc(O)cc1` (stereo unspecified), “inactive”; that for `c1ccc2c(c1)Nc1ccccc1S2`, “inactive”.
`NCC(O)c1ccc(O)cc1` (stereo unspecified): the Potency result is “inactive”.
Consider `OCCOc1ccccc1`, for which the Potency result was “inactive”.
The result for `Oc1cccc2cccnc12` reads 15.8 µM (active) and 10 µM (active).
The same measure for `N[C@@H](Cc1ccc(N(CCCl)CCCl)cc1)C(=O)O`: 31.6 µM (active).
The same measure for `Oc1ccccc1-c1ccccc1`: “inactive”; for `CCOP(=S)(OCC)Oc1cc(C)nc(C(C)C)n1`: “inactive”.
With `CCCC(C)(COC(N)=O)COC(=O)NC(C)C` (stereo unspecified), the Potency result was “inactive”.
